According to article PMC11006913:

How the values were obtained:
Experiment in all cases: PBM; 200 nM protein, PBS
Conditions in all cases: dsDNA, one strand shown
[1] = molecular target: HOXB9 (Homo sapiens, UniProt P17482 171-250, T197M)
[2] = molecular target: HOXC9 (Homo sapiens, UniProt P31274 178-260, K195R)
[3] = molecular target: HOXC10 (Homo sapiens, UniProt Q9NYD6 254-340)
[4] = molecular target: HOXB9 (Homo sapiens, UniProt P17482 171-250)
[5] = molecular target: HOXC9 (Homo sapiens, UniProt P31274 178-260)
[6] = molecular target: HOXD13 (Homo sapiens, UniProt P35453 263-343, T313R)
[7] = molecular target: HOXC9 (Homo sapiens, UniProt P31274 178-260, R193K)
[8] = molecular target: HOXD13 (Homo sapiens, UniProt P35453 263-343)
[9] = molecular target: HOXC10 (Homo sapiens, UniProt Q9NYD6 254-340, K271E)
[10] = molecular target: HOXD13 (Homo sapiens, UniProt P35453 263-343, T313A)
[11] = molecular target: HOXB9 (Homo sapiens, UniProt P17482 171-250, R186Q)
[12] = molecular target: HOXC9 (Homo sapiens, UniProt P31274 178-260, R222W)
[13] = molecular target: HOXA2 (Homo sapiens, UniProt O43364 129-215, R185K)
[14] = molecular target: HOXA2 (Homo sapiens, UniProt O43364 129-215, R185T)
[15] = molecular target: HOXA2 (Homo sapiens, UniProt O43364 129-215, Y150S)
[16] = molecular target: HOXA2 (Homo sapiens, UniProt O43364 129-215)
Sequence of HOXA2 (Homo sapiens, UniProt O43364 129-215) (O43364 129-215): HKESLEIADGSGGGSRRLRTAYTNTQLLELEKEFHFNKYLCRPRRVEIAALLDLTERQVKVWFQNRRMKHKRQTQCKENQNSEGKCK

Sequence of HOXB9 (Homo sapiens, UniProt P17482 171-250, T197M) (P17482 171-250 T197M): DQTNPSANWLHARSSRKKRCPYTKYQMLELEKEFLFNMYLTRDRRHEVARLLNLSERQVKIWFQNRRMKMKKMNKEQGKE
Sequence of HOXC9 (Homo sapiens, UniProt P31274 178-260) (P31274 178-260): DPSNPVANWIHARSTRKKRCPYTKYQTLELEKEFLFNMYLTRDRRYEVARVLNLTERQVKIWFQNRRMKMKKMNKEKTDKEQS
Sequence of HOXD13 (Homo sapiens, UniProt P35453 263-343) (P35453 263-343): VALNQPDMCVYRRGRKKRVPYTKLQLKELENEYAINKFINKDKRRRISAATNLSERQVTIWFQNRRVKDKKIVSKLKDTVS
Sequence of HOXC9 (Homo sapiens, UniProt P31274 178-260, K195R) (P31274 178-260 K195R): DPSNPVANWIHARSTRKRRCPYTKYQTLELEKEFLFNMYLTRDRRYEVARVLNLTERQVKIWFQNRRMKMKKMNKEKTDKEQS
Sequence of HOXB9 (Homo sapiens, UniProt P17482 171-250) (P17482 171-250): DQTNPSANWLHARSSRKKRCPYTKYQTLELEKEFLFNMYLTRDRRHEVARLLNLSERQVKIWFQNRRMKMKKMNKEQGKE
Sequence of HOXD13 (Homo sapiens, UniProt P35453 263-343, T313R) (P35453 263-343 T313R): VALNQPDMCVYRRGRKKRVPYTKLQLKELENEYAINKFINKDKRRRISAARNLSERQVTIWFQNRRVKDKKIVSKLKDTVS
Sequence of HOXC9 (Homo sapiens, UniProt P31274 178-260, R193K) (P31274 178-260 R193K): as the sequence (P31274 178-260) above, with R16K counted along it
Sequence of HOXD13 (Homo sapiens, UniProt P35453 263-343, T313A) (P35453 263-343 T313A): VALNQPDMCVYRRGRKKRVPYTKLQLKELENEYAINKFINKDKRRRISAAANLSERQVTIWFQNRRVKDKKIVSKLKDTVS
Sequence of HOXC10 (Homo sapiens, UniProt Q9NYD6 254-340, K271E) (Q9NYD6 254-340 K271E): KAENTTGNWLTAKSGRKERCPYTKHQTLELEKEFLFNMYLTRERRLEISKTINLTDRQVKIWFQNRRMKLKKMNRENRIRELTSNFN
Sequence of HOXC9 (Homo sapiens, UniProt P31274 178-260, R222W) (P31274 178-260 R222W): as the sequence (P31274 178-260) above, with R45W counted along it
Sequence of HOXC10 (Homo sapiens, UniProt Q9NYD6 254-340) (Q9NYD6 254-340): as the sequence (Q9NYD6 254-340 K271E) above, with E18K counted along it
Sequence of HOXB9 (Homo sapiens, UniProt P17482 171-250, R186Q) (P17482 171-250 R186Q): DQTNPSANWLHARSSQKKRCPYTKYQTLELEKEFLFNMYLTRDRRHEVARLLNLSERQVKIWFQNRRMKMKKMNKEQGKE
Sequence of HOXA2 (Homo sapiens, UniProt O43364 129-215, R185K) (O43364 129-215 R185K): as the sequence (O43364 129-215) above, with R57K counted along it
Sequence of HOXA2 (Homo sapiens, UniProt O43364 129-215, Y150S) (O43364 129-215 Y150S): as the sequence (O43364 129-215) above, with Y22S counted along it
Sequence of HOXA2 (Homo sapiens, UniProt O43364 129-215, R185T) (O43364 129-215 R185T): as the sequence (O43364 129-215) above, with R57T counted along it

Sequence	binding signal [1]	binding signal [2]	binding signal [3]	binding signal [4]	binding signal [5]	binding signal [6]	binding signal [7]	binding signal [8]	binding signal [9]	binding signal [10]	binding signal [11]	binding signal [12]	binding signal [13]	binding signal [14]	binding signal [15]	binding signal [16]
TCGTTAAA	9.96 upbm affinity estimate (log intensity, higher = more binding, comparable within an allelic series)	12.5 upbm affinity estimate (log intensity, higher = more binding, comparable within an allelic series)	12.4 upbm affinity estimate (log intensity, higher = more binding, comparable within an allelic series)	11.7 upbm affinity estimate (log intensity, higher = more binding, comparable within an allelic series)	12.7 upbm affinity estimate (log intensity, higher = more binding, comparable within an allelic series)	10.8 upbm affinity estimate (log intensity, higher = more binding, comparable within an allelic series)	12.4 upbm affinity estimate (log intensity, higher = more binding, comparable within an allelic series)	12 upbm affinity estimate (log intensity, higher = more binding, comparable within an allelic series)	12.1 upbm affinity estimate (log intensity, higher = more binding, comparable within an allelic series)	11.7 upbm affinity estimate (log intensity, higher = more binding, comparable within an allelic series)	11.3 upbm affinity estimate (log intensity, higher = more binding, comparable within an allelic series)	10.9 upbm affinity estimate (log intensity, higher = more binding, comparable within an allelic series)	–	–	–	–
CATTAAAC	9.93 upbm affinity estimate (log intensity, higher = more binding, comparable within an allelic series)	12.5 upbm affinity estimate (log intensity, higher = more binding, comparable within an allelic series)	12.2 upbm affinity estimate (log intensity, higher = more binding, comparable within an allelic series)	11.8 upbm affinity estimate (log intensity, higher = more binding, comparable within an allelic series)	12.6 upbm affinity estimate (log intensity, higher = more binding, comparable within an allelic series)	–	12.6 upbm affinity estimate (log intensity, higher = more binding, comparable within an allelic series)	–	11.9 upbm affinity estimate (log intensity, higher = more binding, comparable within an allelic series)	–	11.6 upbm affinity estimate (log intensity, higher = more binding, comparable within an allelic series)	10.9 upbm affinity estimate (log intensity, higher = more binding, comparable within an allelic series)	–	–	–	–
GCCATAAA	9.72 upbm affinity estimate (log intensity, higher = more binding, comparable within an allelic series)	12.7 upbm affinity estimate (log intensity, higher = more binding, comparable within an allelic series)	12.4 upbm affinity estimate (log intensity, higher = more binding, comparable within an allelic series)	12.2 upbm affinity estimate (log intensity, higher = more binding, comparable within an allelic series)	12.9 upbm affinity estimate (log intensity, higher = more binding, comparable within an allelic series)	10.7 upbm affinity estimate (log intensity, higher = more binding, comparable within an allelic series)	12.9 upbm affinity estimate (log intensity, higher = more binding, comparable within an allelic series)	11.9 upbm affinity estimate (log intensity, higher = more binding, comparable within an allelic series)	11.8 upbm affinity estimate (log intensity, higher = more binding, comparable within an allelic series)	11.7 upbm affinity estimate (log intensity, higher = more binding, comparable within an allelic series)	11.9 upbm affinity estimate (log intensity, higher = more binding, comparable within an allelic series)	10.9 upbm affinity estimate (log intensity, higher = more binding, comparable within an allelic series)	–	–	–	–
ATCGTTAA	9.99 upbm affinity estimate (log intensity, higher = more binding, comparable within an allelic series)	12.5 upbm affinity estimate (log intensity, higher = more binding, comparable within an allelic series)	12.4 upbm affinity estimate (log intensity, higher = more binding, comparable within an allelic series)	–	12.6 upbm affinity estimate (log intensity, higher = more binding, comparable within an allelic series)	–	12.5 upbm affinity estimate (log intensity, higher = more binding, comparable within an allelic series)	–	12.1 upbm affinity estimate (log intensity, higher = more binding, comparable within an allelic series)	–	–	10.7 upbm affinity estimate (log intensity, higher = more binding, comparable within an allelic series)	13.1 upbm affinity estimate (log intensity, higher = more binding, comparable within an allelic series)	–	–	–
GTTTATTA	9.87 upbm affinity estimate (log intensity, higher = more binding, comparable within an allelic series)	12.6 upbm affinity estimate (log intensity, higher = more binding, comparable within an allelic series)	12.4 upbm affinity estimate (log intensity, higher = more binding, comparable within an allelic series)	11.7 upbm affinity estimate (log intensity, higher = more binding, comparable within an allelic series)	12.6 upbm affinity estimate (log intensity, higher = more binding, comparable within an allelic series)	11 upbm affinity estimate (log intensity, higher = more binding, comparable within an allelic series)	12.6 upbm affinity estimate (log intensity, higher = more binding, comparable within an allelic series)	12 upbm affinity estimate (log intensity, higher = more binding, comparable within an allelic series)	11.6 upbm affinity estimate (log intensity, higher = more binding, comparable within an allelic series)	11.8 upbm affinity estimate (log intensity, higher = more binding, comparable within an allelic series)	11.5 upbm affinity estimate (log intensity, higher = more binding, comparable within an allelic series)	11.2 upbm affinity estimate (log intensity, higher = more binding, comparable within an allelic series)	–	–	–	–
CCTAGGGC	8.55 upbm affinity estimate (log intensity, higher = more binding, comparable within an allelic series)	9.6 upbm affinity estimate (log intensity, higher = more binding, comparable within an allelic series)	–	8.37 upbm affinity estimate (log intensity, higher = more binding, comparable within an allelic series)	9.6 upbm affinity estimate (log intensity, higher = more binding, comparable within an allelic series)	–	9.53 upbm affinity estimate (log intensity, higher = more binding, comparable within an allelic series)	–	–	–	8.47 upbm affinity estimate (log intensity, higher = more binding, comparable within an allelic series)	9.68 upbm affinity estimate (log intensity, higher = more binding, comparable within an allelic series)	10.4 upbm affinity estimate (log intensity, higher = more binding, comparable within an allelic series)	6.96 upbm affinity estimate (log intensity, higher = more binding, comparable within an allelic series)	10.4 upbm affinity estimate (log intensity, higher = more binding, comparable within an allelic series)	6.98 upbm affinity estimate (log intensity, higher = more binding, comparable within an allelic series)
